# Values joined by “and” are separate entries in the source; they are usually repeats but may differ in a detail not shown here. Equal values may be shown once. Read-outs that look alike come from different tables or passages of the source.
# Experiments:
# [1] = tested on: PAK4; conditions: concentration: 1 μM, replicates: in singlicate, n = 1
# [2] = tested on: PAK6; conditions: concentration: 1 μM, replicates: in singlicate, n = 1
# [3] = tested on: PAK7; conditions: concentration: 1 μM, replicates: in singlicate, n = 1
# [4] = tested on: T1, PCTK1; conditions: concentration: 1 μM, replicates: in singlicate, n = 1
# T1 construct: gene CDK16
# [5] = tested on: T2, PCTK2; conditions: concentration: 1 μM, replicates: in singlicate, n = 1
# T2 construct: gene CDK17
# [6] = tested on: T3, PCTK3; conditions: concentration: 1 μM, replicates: in singlicate; n = 1
# T3 construct: gene CDK18
# [7] = tested on: PDGFRA; conditions: concentration: 1 μM, replicates: in singlicate, n = 1
# [8] = tested on: PDGFRB; conditions: concentration: 1 μM, replicates: in singlicate, n = 1
# [9] = tested on: PDPK1; conditions: concentration: 1 μM, replicates: in singlicate, n = 1
# [10] = tested on: PFTAIRE2; conditions: concentration: 1 μM, replicates: in singlicate; n = 1
# [11] = tested on: T4, PFTK1; conditions: concentration: 1 μM, replicates: in singlicate, n = 1
# T4 construct: gene CDK14
# [12] = tested on: PHKG1; conditions: concentration: 1 μM, replicates: in singlicate, n = 1
# [13] = tested on: PHKG2; conditions: concentration: 1 μM, replicates: in singlicate, n = 1
# [14] = tested on: PIK3C2B; conditions: concentration: 1 μM, replicates: in singlicate; n = 1
# [15] = tested on: PIK3C2G; conditions: concentration: 1 μM, replicates: in singlicate, n = 1
# [16] = tested on: PIK3CA; conditions: concentration: 1 μM, replicates: in singlicate, n = 1
# [17] = tested on: PIK3CB; conditions: concentration: 1 μM, replicates: in singlicate, n = 1
# [18] = tested on: PIK3CD; conditions: concentration: 1 μM, replicates: in singlicate; n = 1
# [19] = tested on: PIK3CG; conditions: concentration: 1 μM, replicates: in singlicate, n = 1
# [20] = tested on: T5, PIK4CB; conditions: concentration: 1 μM, replicates: in singlicate, n = 1
# T5 construct: gene PI4KB
# 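Also: KINOMEscan kinase panel screen.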
compound,measurement,setting,value
NS(=O)(=O)CCc1cccc(Nc2nccc(-c3c(-c4cccc(NC(=O)c5c(F)cccc5F)c4)nn4ccccc34)n2)c1 [GSK336735],%Inh,[1],0%
same,%Inh,[2],16%
same,%Inh,[3],4%
same,%Inh,[4],10%
same,%Inh,[5],0%
same,%Inh,[6],23%
same,%Inh,[7],90.1%
same,%Inh,[8],100%
same,%Inh,[9],1%
same,%Inh,[10],25%
same,%Inh,[11],26%
same,%Inh,[12],0%
same,%Inh,[13],4%
same,%Inh,[14],0%
same,%Inh,[15],0%
same,%Inh,[16],0%
same,%Inh,[17],0%
same,%Inh,[18],0%
same,%Inh,[19],0%
same,%Inh,[20],0%
Cc1c(Cn2c(C)nn3c(=O)cc(N4CCOC(C)C4)nc23)cccc1C(F)(F)F (centres unmarked) [GSK2344444],%Inh,[1],0%
same,%Inh,[2],0%
same,%Inh,[3],0%
same,%Inh,[4],6%
same,%Inh,[5],0%
same,%Inh,[6],8%
same,%Inh,[7],0%
same,%Inh,[8],18%
same,%Inh,[9],8%
same,%Inh,[10],16%
same,%Inh,[11],48%
same,%Inh,[12],0%
same,%Inh,[13],0%
same,%Inh,[14],31%
same,%Inh,[15],24%
same,%Inh,[16],5%
same,%Inh,[17],97.4%
same,%Inh,[18],92.7%
same,%Inh,[19],64%
same,%Inh,[20],0%
NCCNS(=O)(=O)c1ccc(-c2ccnc3[nH]ccc23)cc1 [GSK977617],%Inh,[1]; 1 µM,82% and 75%
same,%Inh,[2]; 1 µM,73% and 61%
same,%Inh,[3]; 1 µM,90.8% and 77%
same,%Inh,[4]; 1 µM,1% and 2%
same,%Inh,[5]; 1 µM,7% and 0%
same,%Inh,[6],0%
same,%Inh,[7]; 1 µM,11% and 10%
same,%Inh,[8]; 1 µM,80% and 65%
same,%Inh,[9]; 1 µM,11% and 0%
same,%Inh,[10],25%
same,%Inh,[11]; 1 µM,16% and 27%
same,%Inh,[12]; 1 µM,45% and 25%
same,%Inh,[13]; 1 µM,75% and 60%
same,%Inh,[14],0%
same,%Inh,[15]; 1 µM,32% and 12%
same,%Inh,[16]; 1 µM,0% and 3%
same,%Inh,[17]; 1 µM,43% and 15%
same,%Inh,[18],0%
same,%Inh,[19]; 1 µM,80% and 68%
same,%Inh,[20]; 1 µM,64% and 26%
N#Cc1ccc(-c2cc(-c3c[nH]nc3-c3ccccn3)ccn2)cc1 [GW693028],%Inh,[1],0%
same,%Inh,[2],0%
same,%Inh,[3],11%
same,%Inh,[4],0%
same,%Inh,[5],0%
same,%Inh,[6],33%
same,%Inh,[7],0%
same,%Inh,[8],7%
same,%Inh,[9],0%
same,%Inh,[10],0%
same,%Inh,[11],19%
same,%Inh,[12],0%
same,%Inh,[13],0%
same,%Inh,[14],0%
same,%Inh,[15],0%
same,%Inh,[16],0%
same,%Inh,[17],0%
same,%Inh,[18],0%
same,%Inh,[19],0%
same,%Inh,[20],0%
Cc1nnc(-c2ccc3ncc(-c4ccc(S(C)=O)cc4)n3c2)o1 (centres unmarked),%Inh,[1],0%
same,%Inh,[2],0%
same,%Inh,[3],5%
same,%Inh,[4],14%
same,%Inh,[5],0%
same,%Inh,[6],0%
same,%Inh,[7],42%
same,%Inh,[8],80%
same,%Inh,[9],0%
same,%Inh,[10],0%
same,%Inh,[11],0%
same,%Inh,[12],20%
same,%Inh,[13],0%
same,%Inh,[14],13%
same,%Inh,[15],28%
same,%Inh,[16],3%
same,%Inh,[17],64%
same,%Inh,[18],0%
same,%Inh,[19],3%
same,%Inh,[20],0%
Cc1ccc(C(=O)NCC(N)=O)cc1-n1c(C)cc(OCc2ccc(F)cc2F)c(Br)c1=O,%Inh,[1],13%
same,%Inh,[2],12%
same,%Inh,[3],5%
same,%Inh,[4],0%
same,%Inh,[5],2%
same,%Inh,[6],22%
same,%Inh,[7],0%
same,%Inh,[8],9%
same,%Inh,[9],15%
same,%Inh,[10],10%
same,%Inh,[11],26%
same,%Inh,[12],9%
same,%Inh,[13],1%
same,%Inh,[14],0%
same,%Inh,[15],51%
same,%Inh,[16],0%
same,%Inh,[17],0%
same,%Inh,[18],30%
same,%Inh,[19],0%
same,%Inh,[20],0%
COc1cc(Nc2nccc(N3CCC(NC(=O)c4cccc(NC(C)=O)c4)C3)n2)cc(OC)c1OC (centres unmarked) [GSK1379754],%Inh,[1],0%
same,%Inh,[2],0%
same,%Inh,[3],0%
same,%Inh,[4],4%
same,%Inh,[5],0%
same,%Inh,[6],20%
same,%Inh,[7],0%
same,%Inh,[8],54%
same,%Inh,[9],30%
same,%Inh,[10],18%
same,%Inh,[11],18%
same,%Inh,[12],7%
same,%Inh,[13],3%
same,%Inh,[14],100%
same,%Inh,[15],0%
same,%Inh,[16],99.9%
same,%Inh,[17],0%
same,%Inh,[18],0%
same,%Inh,[19],99.9%
same,%Inh,[20],0%
O=C(NCCCN1CCOCC1)c1cccc(Nc2nccc(Nc3ccc(Oc4ccccc4)cc3)n2)c1 [GW663929],%Inh,[1],9%
same,%Inh,[2],7%
same,%Inh,[3],12%
same,%Inh,[4],0%
same,%Inh,[5],22%
same,%Inh,[6],12%
same,%Inh,[7],46%
same,%Inh,[8],99.6%
same,%Inh,[9],9%
same,%Inh,[10],18%
same,%Inh,[11],43%
same,%Inh,[12],0%
same,%Inh,[13],14%
same,%Inh,[14],6%
same,%Inh,[15],0%
same,%Inh,[16],12%
same,%Inh,[17],18%
same,%Inh,[18],7%
same,%Inh,[19],11%
same,%Inh,[20],21%
Fc1ccc(-c2ncn(CCCN3CCOCC3)c2-c2cccnc2)cc1 [SB-211743],%Inh,[1],7%
same,%Inh,[2],0%
same,%Inh,[3],0%
same,%Inh,[4],0%
same,%Inh,[5],0%
same,%Inh,[6],0%
same,%Inh,[7],0%
same,%Inh,[8],0%
same,%Inh,[9],1%
same,%Inh,[10],0%
same,%Inh,[11],0%
same,%Inh,[12],3%
same,%Inh,[13],0%
same,%Inh,[14],0%
same,%Inh,[15],0%
same,%Inh,[16],10%
same,%Inh,[17],0%
same,%Inh,[18],0%
same,%Inh,[19],0%
same,%Inh,[20],17%
COc1cc2c(cc1OC[C@@H](O)CO)ncc1c3ccc(C#N)cc3[nH]c21,%Inh,[1],0%
same,%Inh,[2],0%
same,%Inh,[3],11%
same,%Inh,[4],0%
same,%Inh,[5],0%
same,%Inh,[6],0%
same,%Inh,[7],99.2%
same,%Inh,[8],91.4%
same,%Inh,[9],8%
same,%Inh,[10],6%
same,%Inh,[11],0%
same,%Inh,[12],95.5%
same,%Inh,[13],99.2%
same,%Inh,[14],0%
same,%Inh,[15],0%
same,%Inh,[16],18%
same,%Inh,[17],0%
same,%Inh,[18],2%
same,%Inh,[19],9%
same,%Inh,[20],0%

# Source: PMC5540273 (PLoS ONE, 2017)
